# Experimental data: PubChem BioAssay
# Potency and affinity values are given separately. Inconclusive results are not listed. A call without a number means that no potency is given here. Activity calls are given as the source filed them. Unless noted, the rule behind the calls is not given here.
# Legend:
# [1] = cytotoxicity in PAX8-dependent RMG-1 cells, dose response, cell-based, cherry-pick (AID 687029;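 active = signal drop whose fitted half-maximal concentration is at most twice the top valid dose, in every test run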;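 note: cells exposed to compound for 96 hours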); settings: RMG-1 viability, CellTiterGlo ATP luminescence, 96 h; series mostly up to 35 µM
# [2] = inhibitors of CMV-promoter luciferase reporter, dose response, counter-screen for Pax8 inhibitor project, cell-based, HEK293, luminescence, dry powder (AID 743020;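 active = signal-lowering compounds whose fitted half-maximal concentration is at or below twice the top tested dose in every run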;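 note: HEK293 cells stably expressing the CMV luciferase reporter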); settings: SteadyGlo luminescence, 24 h; series mostly up to 35 µM
# [3] = IGROV1 ovarian cancer cell cytotoxicity, dose response, PAX8 inhibitor project, plate reader, dry powder samples (AID 743043); settings: series mostly up to 35 µM;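 note: more negative means fewer viable cells or more cytotoxicity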
# [4] = IOSE-T80 ovarian epithelial cell cytotoxicity, dose response, cytotoxicity control for PAX8 inhibitor project, plate reader, dry powder samples (AID 743045); settings: IOSE-T80 ovarian epithelial cells; series mostly up to 35 µM;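 note: more negative values mean more cell killing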
# [5] = cytotoxicity in OVCAR8 ovarian cancer cells, dose response, PAX8 project, cell-based, plate reader, dry powder samples (AID 743197); settings: series mostly up to 35 µM
# [6] = non-specific cell cytotoxicity, dose response, cytotoxicity control for PAX8 inhibitor project, plate reader, dry powder samples (AID 743021); settings: cell line, non-specific cytotoxicity counter-screen; series mostly up to 35 µM
# [7] = A2780 ovarian cancer cell cytotoxicity, dose response, cytotoxicity control, plate reader, dry powder samples (AID 743046); settings: series mostly up to 35 µM
# [8] = NIH:OVCAR-3 ovarian cancer cell cytotoxicity, dose response, PAX8 inhibitor project, plate reader, dry powder samples (AID 743044); settings: NIH:OVCAR-3 ovarian cancer cell viability; max activity: at 35 µM unless noted; series mostly up to 50 µM
# [9] = A549 cell cytotoxicity, dose response, cytotoxicity control, plate reader, cherry-pick, antagonist series (AID 743412); settings: series mostly up to 26 µM
smiles,measurement,setting,value
CO[C@@H]1CN(C)C(=O)c2cc(NC(=O)c3ccc(-c4ccccc4)cc3)ccc2OC[C@H](C)NC[C@H]1C,outcome,[1],inactive
same,outcome,[2],inactive
same,outcome,[3],inactive
same,outcome,[4],inactive
same,outcome,[5],inactive
C[C@@H]1CCCCO[C@H](CN(C)C(=O)Cc2ccccc2)[C@@H](C)CN([C@@H](C)CO)C(=O)c2cc(NC(=O)Nc3ccc(C(F)(F)F)cc3)ccc2O1,outcome,[1],inactive
same,outcome,[2],inactive
same,outcome,[6],inactive
same,outcome,[3],inactive
same,outcome,[4],inactive
CN1c2ccc(-c3ccccc3)cc2[C@H]2[C@H](CCN2C(=O)NC2CCCCC2)[C@@H]1CO,outcome,[1],inactive
same,outcome,[2],inactive
same,outcome,[6],inactive
same,outcome,[3],inactive
same,outcome,[7],inactive
COc1cc2c(c(OC)c1OC)-c1ccc(SC)c(=O)cc1C(NC(=O)C(F)(F)F)CC2 (stereo unspecified),outcome,[1],inactive
same,outcome,[6],inactive
Cc1noc(C)c1S(=O)(=O)Nc1ccc2c(c1)C(=O)N([C@H](C)CO)C[C@H](C)[C@@H](CN(C)C(=O)Nc1ccc(C(F)(F)F)cc1)OCCCC[C@H](C)O2,outcome,[1],inactive
same,outcome,[2],inactive
same,outcome,[6],inactive
same,outcome,[3],inactive
same,outcome,[4],inactive
same,outcome,[7],inactive
O=C(/C=C/c1ccccc1)Nc1cccc(C(=O)O)c1,outcome,[1],inactive
same,outcome,[2],inactive
same,outcome,[6],inactive
same,outcome,[8],inactive
same,outcome,[4],inactive
same,outcome,[7],inactive
same,outcome,[9],inactive
CC(=O)NC(c1ccc(C(C)C)cc1)c1ccc2cccnc2c1O (stereo unspecified),outcome,[1],inactive
same,outcome,[6],inactive
COc1cccc2c1C(=O)c1c(O)c3c(c(O)c1C2=O)C[C@@](O)(C(C)=O)C[C@@H]3O[C@H]1C[C@H](N)[C@H](O)[C@H](C)O1,outcome,[1],inactive
same,outcome,[6],inactive
O=C(COC(=O)/C(=C/c1cccs1)c1cccs1)NC(c1ccccc1)c1ccccc1,outcome,[1],inactive
same,outcome,[6],inactive
CC(C)(C)N(Cc1ccc2c(c1)OCO2)C(=O)/C=C\S(=O)c1ccccc1 (stereo unspecified),outcome,[1],inactive
same,outcome,[6],inactive
C#CCN(C[C@@H]1[C@@H](OC(=O)NC2CCCC2)[C@@H](OC(=O)NC2CCCC2)Cn2c(=O)ccc(=O)n21)S(=O)(=O)c1ccc(C)cc1,outcome,[1],inactive
same,outcome,[6],inactive
Oc1ccc(Cc2ccccc2)c2cccnc12,outcome,[1],inactive
same,outcome,[6],inactive
O=[N+]([O-])c1ccc(N/N=C/c2sc(N3CCOCC3)nc2-c2ccccc2)c(S(=O)(=O)Nc2ccc(Cl)cc2)c1,outcome,[1],inactive
same,outcome,[6],inactive
COc1cccc(/C=N/Nc2ccc([N+](=O)[O-])cn2)c1O,outcome,[1],inactive
same,outcome,[6],inactive
CC1=CC(C)(C)N2C(=O)C3(NCCc4c3[nH]c3ccccc43)c3cc(C)cc1c32 (stereo unspecified),outcome,[1],inactive
same,outcome,[6],inactive
COc1ccc(OC)c(-c2nnc3n2N=C(c2ccc(OC)c(OC4CCCC4)c2)CS3)c1,outcome,[1],inactive
same,outcome,[6],inactive
CCOCC(=O)NC1CCc2cc(OC(=O)COCC)c(OC)c(OC)c2-c2ccc(SC)c(=O)cc21 (stereo unspecified),outcome,[1],inactive
same,outcome,[6],inactive
Cc1cccc2sc(N(CCCN(C)C)C(=O)CCS(=O)(=O)c3ccccc3)nc12,outcome,[1],inactive
same,outcome,[6],inactive
C=CC(=O)N1C/C(=C/c2ccc(F)cc2)C(=O)/C(=C\c2ccc(F)cc2)C1,outcome,[1],inactive
same,outcome,[6],inactive
COc1ccc(NC(=O)C(=O)NCC2CCCN2S(=O)(=O)c2ccc(C)cc2)cc1 (stereo unspecified),outcome,[1],inactive
same,outcome,[6],inactive
Cc1cc(O)c(C(C)C)cc1C1(c2cc(C(C)C)c(O)cc2C)OC(=O)c2ccccc21,outcome,[1],inactive
same,outcome,[6],inactive
CC1CCCC=CC2CC(OC(=O)CN(C)C)CC2C(O)C=CC(=O)O1 (stereo unspecified),outcome,[1],inactive
same,outcome,[6],inactive
Cn1nnnc1Sc1ncnc2scc(-c3cc4ccccc4o3)c12,outcome,[1],inactive
same,outcome,[6],inactive
O=C(/C=C/c1cccs1)NC(=S)NNC(=O)c1ccccc1O,outcome,[1],inactive
same,outcome,[6],inactive
